According to PubChem BioAssay AID1508619 (National Center for Advancing Translational Sciences (NCATS), 2020):
Results filed as inconclusive are left out. A call without a number means that no potency is given here. Calls of active or inactive are those of the source. Calls follow the shape of the dose curve; as a rule, active = well fitted inhibition curve with a large enough effect; inconclusive = small, poorly fitted or top-dose-only effect; inactive = no such curve, though single readings can be large or run the other way.

test: Counterscreen qHTS for Identification of Calcium Integrin Binding Protein 1 (CIB1) Competitor; conditions: series mostly up to 114 µM
Source text: Assay Provider: Ulhas P. Naik, PhD
Sidney Kimmel Medical College
Thomas Jefferson University, Philadelphia, PA
Primary function of platelets is to maintain hemostasis. At the site of vascular injury, platelets adhere to adhesive proteins such as collagen and von Willebrand factor. Adherent platelets are activated and generate soluble platelet agonists such as thrombin, ADP and thromboxane A2. Following exposure of circulating platelets to these agonists, results in platelet shape change, granule secretion and activation of platelet integrin alphaIIb-beta3. Ligand binding to activated integrin alphaIIb-beta3 triggers outside-in signaling, leading to platelet aggregation, stabilization of platelet plug, and clot retraction. Upon atherosclerotic plaque rupture also causes platelet plug formation, which underlies a number of cardiovascular diseases such as myocardial infraction and stroke. A number of anti-platelet drugs such as aspirin, clopidogrel, prasugrel, vorapaxar, and eptifibatide are currently available to prevent the thrombotic complications. However, these anti-platelet agents have several limitations including inherent variability in individual responses, developing resistance, and serious bleeding side effects. For these reasons they are not suitable for long-term protection. Based on the experiences with current anti-platelet drugs, it appears that the most useful therapeutic approach is to intersect the secondary responses such as integrin outside-in signaling or recruitment of platelets by TxA2 and secreted ADP. Compounds, which can largely preserve the primary hemostatic function of platelets but inhibit secondary response will be most desired therapeutic agents for treatment of cardiovascular disease.
CIB1 is a calcium integrin binding protein, which specifically interact with the alphaIIb subunit of integrin alphaIIb-beta3. Binding of CIB1 to alphaIIb regulates the outside-in signaling in platelets, which is needed for thrombus stabilization and thrombus growth. […] Therefore, we propose that discovery of a small molecule that can prevent the association of CIB1 and alphaIIb-beta3 will be a potential anti-platelet agent that can block the thrombus formation without undue effect on hemostasis.
To develop fluorescence polarization (FP) assay using fluorescently labeled alphaIIb peptide and CIB1 protein. Using FP assay characterize the binding affinity, competitive inhibition, and acceptable Z factor (0.5 to1) in order to perform the HTS to identify small molecule compound that can prevent CIB1 binding to platelet integrin alphaIIb-beta3. Active compounds were re-acquired and validated using confirmatory and counterscreens (using 100 nM scrambled peptide).
[1] Naik MU, Nigam A, Manrai P, et al. CIB1 deficiency results in impaired thrombosis: the potential role of CIB1 in outside-in signaling through integrin alpha IIb beta 3. J Thromb Haemost. 2009;7(11):1906-1914. doi:10.1111/j.1538-7836.2009.03581.
SEQUENCE No. (1, 2, 3, etc.); […] (e.g., Cells, Incubation, Reagent, etc.); VALUE and DESCRIPTION.
1; Reagent; 3 uL; Protein or buffer (4/3x)
2; Compound; 46 nL; Control inhibitor / compound library
3; Time; 15 min; Room temperature incubation
4; Reagent; 1 uL; Fluorescent labeled peptide (4x)
5; Time; 1000 rpm; Centrifuge
6; Time; 15 min; Room temperature incubation
7; Detection; Ex 480/ Em 540; ViewLux Fluorescence Read
NOTES (numbers refer to sequence above)
1; Protein Mixture: C1B1-GST (final concentrations of 1 uM). Buffer composition: 5 mM HEPES pH 7.4, 125 mM NaCl, 5 mM CaCl2, 0.01% Tween20.
2; Control Inhibitor: unlabeled peptide (final concentration range 17.4 nM to 572 uM). Compound Library final concentration range 18.3 nM to 114 uM.
3; Room temperature incubation.
4; Fluorescent Labeled Peptide: FITC-alphaIIb (final concentration of 100 nM). Sequence of Scrambled peptide: Acetyl-[…]-FITC (purity is 95.37%).
6; Room temperature incubation.
[…]
Potency is read from the fitted curve at half-maximal effect.

SMILES | Potency
CN(C)CCc1c[nH]c2cccc(O)c12 | 89.1 µM (active)
C[CH2][Hg][S]c1ccccc1C(=O)O | inactive
O=C1C(I)=CC(=C(c2cc(I)c(O)c(I)c2)c2ccccc2C(=O)O)C=C1I | inactive
CCCCCCCCCCCCCCCC[N+](C)(C)C | inactive
O=c1c(C2CC(c3ccc(-c4ccc(Br)cc4)cc3)Cc3ccccc32)c(O)sc2ccccc12 (stereo not given) | inactive
CN(C)C(=S)SSC(=S)N(C)C | inactive
O=C1OC(c2ccc(O)c(S(=O)(=O)O)c2)(c2ccc(O)c(S(=O)(=O)O)c2)c2c(Br)c(Br)c(Br)c(Br)c21 | inactive
COC[C@H]1OC(=O)c2coc3c2[C@@]1(C)C1=C(C3=O)C2CCC(=O)[C@@]2(C)C[C@H]1OC(C)=O (stereo not given in full) | inactive
CC(=O)[O][Hg][c]1ccccc1 | inactive
COc1nn(CSP(=S)(OC)OC)c(=O)s1 | inactive
CC1=C(O)C(=O)C=C2C1=CC=C1[C@@]2(C)CC[C@@]2(C)[C@@H]3C[C@](C)(C(=O)O)CC[C@]3(C)CC[C@]12C | 44.7 µM (active)
O=c1oc2ccccc2c(O)c1C(CC(O)c1ccc(-c2ccc(Br)cc2)cc1)c1ccccc1 (stereo not given) | inactive
S=C(SSC(=S)N1CCCCC1)N1CCCCC1 | inactive
Cc1ccc([N+](=O)[O-])[c]2c1[O][Hg]2 | inactive
N[C@@H](Cc1ccc(Oc2cc(I)c(O)c(I)c2)c(I)c1)C(=O)O | inactive
